In PubChem BioAssay AID488890 (Southern Research Specialized Biocontainment Screening …, 2010) one finds inhibition data, which are given here for 81 compounds.

About 1,300 (0.41%) of roughly 320,000 compounds were called active. About 3% were inconclusive and are not listed. The rule behind the calls is not given here. The list is a sample of the results. Potency and affinity values are given separately.

As usually defined, the inhibition is the drop in the measured response relative to a control, in per cent.

The experiment can be described thus: growth inhibition of non-replicating M. tuberculosis (AID 488890).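 Note: plate controls were DMSO cells for no effect and high antibiotic wells for full effect.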 The conditions noted are these: Mycobacterium tuberculosis non-replicating, at 25 µM, stronger effect = higher value.
Take `COc1ccc(-c2nc3c(c(SCC(=O)N4CCOCC4)n2)COC(C)(C)C3)cc1`: the inhibition is -3.27%. Under `CC1CCCCC1NC(=O)CN1C(=O)NC(C)(c2ccc(OC(F)F)cc2)C1=O` (stereo unspecified) stands -1.28%. Under `Cc1ccccc1NC(=O)c1ccc2ccccc2c1` stands 40.9%; under `CCCn1nnnc1NCc1ccc(Cl)cc1Cl`, 1.4%.

With `CCCn1nnnc1NC(=O)c1cc(Br)ccc1OC`, the inhibition was determined as 66.1%. Regarding `CCCn1nnc(NC(=O)c2ccc3ccccc3c2)n1`, the inhibition is -1.15%. Then `Cc1nnc(NC(=O)c2ccc3ccccc3c2)s1`, with 9.74%; and `CCCn1nnnc1NC(=O)COc1ccc(Cl)c(C)c1`, with 74.2%. Then `CCn1nnnc1NC(=O)c1ccc2ccccc2c1`, with -1.96%; and `CCCCC(=O)Nc1nnnn1CCC`, with 12.9%; and `CC(Oc1ccccc1)C(=O)OCC(=O)Nc1ccc2c(c1)OCO2` (stereo unspecified), with 23.9%. Under `CCOC(=O)c1sc2nc(C)nc(N3CCN(S(=O)(=O)c4ccccc4)CC3)c2c1C` stands 34.9%; under `CCOC(=O)c1c(-c2ccccc2Cl)cn2ccccc12`, 3.48%; under `CCCCn1c(=O)[nH]c(=O)c2c1nc(-c1ccc(C(F)(F)F)cc1)n2C`, 2.06%. Turning to `C=CCn1c(CCC)nc2ccccc21`, the inhibition came out at 59.2%. Then `Cc1ccc(CNC(=O)COC(=O)CSc2ccc(Br)cc2C)cc1`, with 71.4%. Then `CN(CC(=O)Nc1cccc(F)c1)C(=O)c1ccccc1OCC(=O)Nc1cccc(C(F)(F)F)c1`, with 1.32%; and `CCc1cc2cc(C)ccc2nc1SCC(=O)NNC(=O)c1ccco1`, with -31.6%. Then `O=C(O)c1cccc(S(=O)(=O)N2CCC(n3nnc4cc(C(F)(F)F)ccc43)CC2)c1`, with 3.59%. `CC(=O)c1cccc(NC(=O)N(c2ccccc2)c2ccccc2)c1`: the inhibition was 4.45%. Under `Cc1ccc(S(=O)(=O)NCCc2nnc3ccc(SCC(=O)Nc4nc(C)cs4)nn23)cc1` stands -6.91%.

Take `CC1=CC(C)(C)Nc2ccc(OC(=O)CN3C(=O)c4cccc5cccc(c45)C3=O)cc21`: the inhibition was 78.9%.

Take `CC1=CC(C)(C)Nc2ccc(OC(=O)CCN3C(=O)c4ccccc4C3=O)cc21`: the inhibition is 19%.

Take `COc1ccc([C@H]2CC(=O)C=C(c3cccc(OC(F)(F)F)c3)C2)cc1`: the inhibition was 24.7%. Then `NC(=O)Nc1cc(Cl)ccc1Cl`, with -13.6%. Then `NC(=O)N/N=C1\CCS(=O)(=O)c2ccc(F)cc21`, with 1.74%. Then `S=C(NC1CCCCCC1)NC1CCCC1`, with 71.8%; and `c1ccc(-c2nc3ccccc3[nH]2)nc1`, with 20.2%; and `O=c1[nH]c(-c2ccncc2)nc2ccccc12`, with 26.6%. `O=C(COc1ccc(/C=N/NC(=O)C(=O)N2CCCCCC2)cc1)Nc1ccccc1Cl`: the inhibition is 74.1%. Regarding `Cc1ccc(C)c(S(=O)(=O)NCC(c2ccco2)N2CCc3ccccc3C2)c1` (stereo unspecified), the inhibition worked out at 10.8%.

`COc1ccc(C(=O)NC(C)c2ccc(-n3ccnc3)cc2)cc1[N+](=O)[O-]` (stereo unspecified): the inhibition was determined as 6.19%.

On to `CC(NC(=O)c1ccc(N(C)C)c([N+](=O)[O-])c1)c1ccc(-n2ccnc2)cc1` (stereo unspecified), for which the inhibition was found to be 8.22%. For the compound `O=C(Nc1ccccc1C(F)(F)F)c1ccsc1`, the inhibition was -9.54%. Under `CN(Cc1cnn(C)c1)Cc1nc(COc2ccccc2)no1` stands 12.5%; under `COc1ccc(OC)c(NC(=O)CSC2=NN3CCCC(=O)N=C3S2)c1`, -10.2%.

On to `O=C(CNCc1ccco1)Nc1ccccc1-n1cccc1`, for which the inhibition came to 5.71%. Under `O=C(NCC(c1ccco1)N1CCN(c2ccccc2)CC1)C(=O)NC1CCCCC1` (stereo unspecified) stands -8.96%. Regarding `Cc1cc2c(cc1C)N(C(=O)CSC1=NCCS1)C(C)(C)c1ssc(=S)c1-2`, the inhibition turned out to be 27.9%.

With `Cn1c(O)c(N=NC(=O)c2cc(-c3cccs3)nc3ccccc23)c2ccccc21`, the inhibition was -7.82%.

On to `O=C(COc1cc(O)c2c(=O)cc(-c3ccccc3)oc2c1)c1ccccc1`, for which the inhibition was -7.87%. Consider `CC(C)(C)OC(=O)COc1cc(O)c2c(=O)cc(-c3ccccc3)oc2c1`, for which the inhibition is 53.9%. Under `O=C(COc1ccc2oc(-c3ccccc3)cc(=O)c2c1)Nc1ccccc1` stands 52.2%; under `CCOC(=O)c1cc(=O)c2ccc(OCC(=O)Nc3ccccc3)cc2o1`, 0.19%; under `Cc1ccc(OCC(=O)OCC(=O)c2ccccc2)cc1C`, 20.6%. Under `COc1ccc(C(=O)c2ccccc2)c(O)c1` stands 26.2%; under `NC(=O)c1ccc(NC(=O)CN2CCOCC2)cc1`, -9.52%. With `Oc1ccc(/C=N/NP(=S)(c2ccccc2)c2ccccc2)c(O)c1O`, the inhibition was -2.4%. Under `COc1ccc(OC)c(/C=C/C(=O)OCC(=O)NCc2cccs2)c1` stands 22.8%.

Take `N#Cc1cnn2c(N)c(-c3ccc(Cl)cc3)cnc12`: the inhibition is -16.2%.

As for `CCn1c(CC(=O)Nc2ccc(C)cc2)nnc1SCC(=O)N1CCN(c2ccccc2)CC1`, the inhibition was 21%.

`Cc1cc(NC(=O)/C=C/c2ccccc2)no1`: the inhibition is 17.2%. Then `COC(=O)c1cc(/C=C/c2ccccc2)[nH]n1`, with 15.2%; and `Cc1cccc(C)c1NC(=S)NCCCN1CCCC1=O`, with -28.2%.

With `CCOc1ccc(N(CC(=O)Nc2ccc(OC)cc2OC)S(=O)(=O)c2c(C)[nH]c(=O)[nH]c2=O)cc1`, the inhibition was 25.1%. Under `O=c1oc(-c2cccs2)nc2ccccc12` stands 48.8%. Under `O=c1c2cnn(-c3ccccc3)c2nc(-c2cccs2)n1-c1ccc(Br)cc1` stands 8.85%; under `N#Cc1c(NCCCO)nc(NCc2ccccc2)c2c1CCN(Cc1ccccc1)C2`, 26.6%; under `O=C(COC(=O)c1ccccn1)NC12CC3CC(CC(C3)C1)C2`, 30.9%. `C/C(=N\NC(=O)c1ccccn1)C12CC3CC(CC(C3)C1)C2`: the inhibition turned out to be 54.4%. Take `O=C(OCC(=O)C12CC3CC(CC(C3)C1)C2)c1cnccn1`: the inhibition was 17.7%. Then `O=C(NNC(=O)C12CC3CC(CC(C3)C1)C2)c1ccncc1`, with 4.55%.

Regarding `CC(C)N1CCN(Cc2nc3ccccc3s2)CC1CCO` (stereo unspecified), the inhibition was 8.77%. Under `Cc1cc(C)c2cc(C(=O)Nc3ccc4c(c3)OCO4)[nH]c2c1` stands -16.4%; under `CCOC(=O)c1c(NC(=O)C(C)N2CCN(S(=O)(=O)c3cccs3)CC2)sc2c1CCC(C)C2` (stereo unspecified), -4.48%; under `COc1ccc(/C=C/C(=O)Oc2ccc(C)cc2)cc1`, 65.3%.

Take `Cc1ccc(-c2cc(-c3ccc(C)cc3)[n+](C)o2)cc1`: the inhibition was 24.7%. Then `CC1Cc2ccccc2N1C(=O)CCS(=O)(=O)c1cccs1` (stereo unspecified), with 15.3%; and `COc1ccc(CCNC(=O)Cc2ccc(OC)c(OC)c2)cc1OC`, with 13.8%; and `O=C(OCc1cc([N+](=O)[O-])cc2c1OCOC2)c1ccc2ccccc2n1`, with 74.8%. For the compound `O=C(Cc1ccccc1[N+](=O)[O-])OCc1cccc([N+](=O)[O-])c1`, the inhibition came to 34.7%.

As to `COc1ccc(C(C)=O)cc1COC(=O)c1cc(C)nc2ccccc12`, the inhibition was 7.17%. Turning to `O=C(OCc1cccc([N+](=O)[O-])c1)c1cnccn1`, the inhibition is 17.7%. In the case of `COc1ccc(C(C)=O)cc1COC(=O)c1cc2ccccc2cc1O`, the inhibition is 2.94%. Then `Nc1ccccc1C(=O)OCc1ccc([N+](=O)[O-])cc1`, with 3.01%. In the case of `c1ccc(OCCn2cnc3ccccc32)cc1`, the inhibition was 1.01%.

In the case of `CSc1ccccc1OCc1cc(C(=O)N(Cc2nccn2C)C(C)C)no1`, the inhibition was -13.1%.

As to `Cc1ccnc(Nc2nc(-c3sc(C)nc3C)cs2)c1`, the inhibition is 36.1%. Under `O=C(NCc1cccnc1)c1cccc(F)c1` stands -1.31%; under `CCn1cc(C(=O)OCC(=O)NCc2ccc3c(c2)OCO3)c(=O)c2ccc(C)nc21`, 40.4%; under `CCC(C(=O)Nc1ccc2c(c1)OCCO2)n1nnc2ccccc2c1=O` (stereo unspecified), 6.85%.
